Activity calls are given as the source filed them. How the source made its calls: active means hit-call score of the fitted dose curve at least 0.9, where 1 is the maximum; inactive means score below 0.9.
Columns and labels:
[1] = ATG_CRE_CIS: Attagene CIS-FACTORIAL HepG2 Assay for human cAMP Responsive Element (CRE) binding protein 3 (AID 2282926); settings: HepG2 CRE cis-reporter, Attagene multiplexed mRNA; actives raise or lower the signal
Summary of the method: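 Liver-derived HepG2, transfected with a CRE-containing reporter panel, exposed 24 h; transcript levels sized and quantified by capillary electrophoresis of labelled amplicons; signal changes either way referenced to vehicle.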

[2] = biological target: CCAAT/enhancer-binding protein beta (Homo sapiens) (UniProt P17676); experiment: ATG_C_EBP_CIS: Attagene CIS-FACTORIAL HepG2 Assay for human CCAAT/Enhancer Binding Protein (C/EBP) beta (AID 2282927); settings: HepG2 Attagene cis-factorial transcription factor reporter; actives raise or lower the signal
Summary of the method: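 HepG2 transiently transfected with multiplexed reporter units under cis-regulatory promoters reporting endogenous C/EBPb activity. After 24 h exposure, reporter mRNA assayed by RT-PCR, fluorescent labelling, HpaI digestion and capillary electrophoresis; bidirectional fitting versus DMSO.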

[3] = ATG_CMV_CIS: Attagene CIS-FACTORIAL HepG2 Assay for human CMV (Internal Marker) (AID 2282928); settings: HepG2 CMV promoter reporter, transcription factor profiling; actives raise or lower the signal;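 further: endpoint acts as a background internal control marker rather than a target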
Summary of the method: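 Reporter transcripts from transfected HepG2 cells are isolated after 24 h of chemical dosing, reverse-transcribed and amplified. Fragments labeled with 6-FAM are cut with HpaI and quantified by capillary electrophoresis; DMSO defines baseline.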

[4] = ATG_DR4_LXR_CIS: Attagene CIS-FACTORIAL HepG2 Assay for human Liver X Receptor (LXR), DR4 submotif (AID 2282929); settings: HepG2 Attagene DR4 cis-reporter, mRNA transcription; actives raise or lower the signal
Summary of the method: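 Measures endogenous transcription factor activity via a DR4-driven reporter transcript in human HepG2 cells. Compounds incubated 24 h; mRNA quantified by RT-PCR and capillary electrophoresis, analysed as gain or loss of signal versus DMSO.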

[5] = biological target: Aryl hydrocarbon receptor (Homo sapiens) (UniProt P35869); experiment: ATG_Ahr_CIS: Attagene CIS-FACTORIAL HepG2 Assay for human Aryl Hydrocarbon Receptor (Ahr) (AID 2282930); settings: HepG2 AhR cis-factorial reporter transcription; actives raise or lower the signal
Summary of the method: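 HepG2 cells transiently transfected with cis-element-driven multiplexed reporter units; endogenous AhR activity read as reporter mRNA 24 h after dosing, via RT-PCR, 6-FAM labelling, HpaI digestion and capillary electrophoresis. Bidirectional fit relative to DMSO.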

[6] = ATG_AP_1_CIS: Attagene CIS-FACTORIAL HepG2 Assay for human Activator Protein 1 (AP-1) (AID 2282931); settings: HepG2 Attagene cis-factorial AP-1 reporter mRNA; actives raise or lower the signal
Summary of the method: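 Bidirectional concentration-response fitting against DMSO controls. Underlying signal: reporter mRNA from cis-promoter constructs in transiently transfected HepG2, measured after 24 h by RT-PCR and capillary electrophoresis.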

[7] = ATG_AP_2_CIS: Attagene CIS-FACTORIAL HepG2 Assay for human Activator Protein 2 (AP-2) (AID 2282932); settings: HepG2 AP-2 cis-reporter, Attagene transcription factor profiling; actives raise or lower the signal
Summary of the method: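 Read-out: fluorescent reporter mRNA via RT-PCR and capillary electrophoresis, 24 h post-dose in transiently transfected HepG2. Endogenous factors drive cis-promoter reporters; gain or loss of signal fitted bidirectionally against DMSO.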

[8] = ATG_BRE_CIS: Attagene CIS-FACTORIAL HepG2 Assay for human Bone Morphogenetic Protein (BMP) Response Element (BRE) (AID 2282933); settings: HepG2 BMP response element reporter, Attagene transcription factor profiling; actives raise or lower the signal
Summary of the method: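 HepG2 cells transiently transfected with CIS reporter units (endogenous TF activity, BMP response element), dosed 24 h. Reporter mRNA quantified by RT-PCR, fluorescent labelling and capillary electrophoresis; bidirectional fit vs DMSO baseline.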

[9] = biological target: Retinoic acid receptor alpha (Homo sapiens) (UniProt P10276); experiment: ATG_DR5_RAR_CIS: Attagene CIS-FACTORIAL HepG2 Assay for human Retinoic Acid Receptor Alpha (RARE), DR5 submotif (AID 2282934); settings: HepG2 Attagene cis-factorial RARE DR5 reporter, mRNA; actives raise or lower the signal;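 on AC50: reporter responds to endogenous RAR alpha beta and gamma in HepG2 not RARA alone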
Summary of the method: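 HepG2 cells transiently transfected with multiplexed reporter units; DR5 cis-element drives reporter through endogenous transcription factors. After 24 h dosing, reporter mRNA quantified by RT-PCR, fluorescent labeling, HpaI digestion and capillary electrophoresis; bidirectional fitting versus DMSO.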

[10] = biological target: Transcription factor E2F1 (Homo sapiens) (UniProt Q01094); experiment: ATG_E2F_CIS: Attagene CIS-FACTORIAL HepG2 Assay for human E2F Transcription Factor 1 (AID 2282935); settings: HepG2 Attagene cis-reporter, E2F reporter RNA transcripts; actives raise or lower the signal
Summary of the method: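 Transient MRTU transfection of HepG2; 24 h compound exposure; RNA → oligo(dT) RT → PCR → FAM label → HpaI cut → CE fluorescence. Gain/loss of signal fit against DMSO.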

Measured: AC50

Sequence of CCAAT/enhancer-binding protein beta (Homo sapiens) (P17676 whole entry, looked up): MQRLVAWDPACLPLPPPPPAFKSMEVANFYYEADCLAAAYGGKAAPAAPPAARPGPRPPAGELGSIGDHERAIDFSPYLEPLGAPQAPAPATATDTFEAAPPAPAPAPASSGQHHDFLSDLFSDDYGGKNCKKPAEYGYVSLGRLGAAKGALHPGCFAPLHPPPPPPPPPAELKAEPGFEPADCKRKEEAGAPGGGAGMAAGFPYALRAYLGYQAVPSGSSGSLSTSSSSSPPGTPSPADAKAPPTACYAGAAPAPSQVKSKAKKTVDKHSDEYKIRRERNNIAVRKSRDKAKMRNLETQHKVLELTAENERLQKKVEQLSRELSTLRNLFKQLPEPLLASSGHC
Sequence of Aryl hydrocarbon receptor (Homo sapiens) (P35869 whole entry, looked up): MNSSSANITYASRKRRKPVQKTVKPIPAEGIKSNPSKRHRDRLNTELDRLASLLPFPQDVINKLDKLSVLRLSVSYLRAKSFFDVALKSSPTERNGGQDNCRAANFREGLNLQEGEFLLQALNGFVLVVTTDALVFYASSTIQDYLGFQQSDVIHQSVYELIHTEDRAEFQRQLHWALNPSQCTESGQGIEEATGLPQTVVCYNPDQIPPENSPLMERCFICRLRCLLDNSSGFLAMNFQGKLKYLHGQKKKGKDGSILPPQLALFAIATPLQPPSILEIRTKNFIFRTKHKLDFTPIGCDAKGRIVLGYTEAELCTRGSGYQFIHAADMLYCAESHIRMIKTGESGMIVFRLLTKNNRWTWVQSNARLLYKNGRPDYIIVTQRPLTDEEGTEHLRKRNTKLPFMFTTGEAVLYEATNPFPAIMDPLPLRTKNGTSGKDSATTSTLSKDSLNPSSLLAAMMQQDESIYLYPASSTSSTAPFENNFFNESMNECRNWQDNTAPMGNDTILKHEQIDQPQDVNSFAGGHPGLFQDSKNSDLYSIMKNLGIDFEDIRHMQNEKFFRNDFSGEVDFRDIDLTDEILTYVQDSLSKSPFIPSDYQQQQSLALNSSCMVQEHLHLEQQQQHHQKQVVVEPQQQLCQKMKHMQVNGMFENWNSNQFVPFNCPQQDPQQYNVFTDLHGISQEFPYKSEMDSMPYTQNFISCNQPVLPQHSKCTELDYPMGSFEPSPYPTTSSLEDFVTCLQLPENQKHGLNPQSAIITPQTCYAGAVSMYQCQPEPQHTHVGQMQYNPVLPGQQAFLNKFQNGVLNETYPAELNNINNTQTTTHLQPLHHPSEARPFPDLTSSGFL
Sequence of Retinoic acid receptor alpha (Homo sapiens) (P10276 whole entry, looked up): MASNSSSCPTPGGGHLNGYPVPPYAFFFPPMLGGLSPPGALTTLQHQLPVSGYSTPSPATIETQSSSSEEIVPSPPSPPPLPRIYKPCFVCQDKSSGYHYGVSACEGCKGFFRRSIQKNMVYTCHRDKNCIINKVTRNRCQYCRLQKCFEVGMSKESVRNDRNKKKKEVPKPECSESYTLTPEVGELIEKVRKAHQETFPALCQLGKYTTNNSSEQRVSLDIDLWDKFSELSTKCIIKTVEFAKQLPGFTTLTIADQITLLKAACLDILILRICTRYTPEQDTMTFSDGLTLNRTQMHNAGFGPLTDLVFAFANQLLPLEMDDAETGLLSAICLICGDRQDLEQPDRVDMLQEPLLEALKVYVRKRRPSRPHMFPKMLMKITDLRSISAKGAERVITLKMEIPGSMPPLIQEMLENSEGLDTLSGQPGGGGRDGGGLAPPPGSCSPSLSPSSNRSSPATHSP
Sequence of Transcription factor E2F1 (Homo sapiens) (Q01094 whole entry, looked up): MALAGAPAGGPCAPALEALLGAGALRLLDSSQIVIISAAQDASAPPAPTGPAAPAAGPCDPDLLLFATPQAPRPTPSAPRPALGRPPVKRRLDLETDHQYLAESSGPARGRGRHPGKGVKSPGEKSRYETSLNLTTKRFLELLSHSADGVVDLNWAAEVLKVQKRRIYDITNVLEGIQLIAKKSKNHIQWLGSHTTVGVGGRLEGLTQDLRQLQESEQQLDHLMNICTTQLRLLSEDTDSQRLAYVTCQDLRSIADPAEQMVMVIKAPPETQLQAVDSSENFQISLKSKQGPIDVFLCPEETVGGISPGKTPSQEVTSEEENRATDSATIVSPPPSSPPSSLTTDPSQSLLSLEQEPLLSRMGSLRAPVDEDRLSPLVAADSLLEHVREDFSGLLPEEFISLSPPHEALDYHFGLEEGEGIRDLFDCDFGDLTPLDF

CNC(=S)N(C)C
not listed: [10]
inactive: all other assays above

CCc1c(C(=O)O)c(=O)cnn1-c1ccc(Cl)cc1
inactive: all assays above

Cc1cnc(NC(=O)C2=C(O)c3ccccc3S(=O)(=O)N2C)s1
active: [5] 100 µM
not listed: [10]
inactive: all other assays above

C#CC1(O)CC[C@H]2[C@@H]3CCC4=CCCC[C@@H]4[C@H]3CC[C@@]21C (stereo partly specified)
active: [4] 1.24 µM | [8] 34 µM | [9] 49 µM
inactive: all other assays above

CCN(CCC#N)c1ccc(N=Nc2c(Cl)cc([N+](=O)[O-])cc2Cl)cc1
active: [6] 27 µM
not listed: [10]
inactive: all other assays above

CC(=O)c1ccc2c(c1)CCCC2
not listed: [10]
inactive: all other assays above

CCC(C)OC(=O)c1ccc(O)cc1 (stereo unspecified)
active: [3] 67.6 µM
inactive: all other assays above

COC(=O)c1c(C)cc(O)c(C)c1O
not listed: [10]
inactive: all other assays above

NC(=O)OCC(COC(N)=O)c1ccccc1
not listed: [10]
inactive: all other assays above

CCO[Si](CCCN=C=O)(OCC)OCC
not listed: [10]
inactive: all other assays above

COC(=O)/C=C/C(C)=C\C=C\C(C)=C\C=C\C=C(C)\C=C\C=C(C)\C=C\C(=O)O
inactive: all assays above

CC1(C)O[C@@H]2C[C@H]3[C@@H]4C[C@H](F)C5=CC(=O)C=C[C@]5(C)[C@@]4(F)[C@@H](O)C[C@]3(C)[C@]2(C(=O)CO)O1
not listed: [10]
inactive: all other assays above

Cc1ccc(C2OC[C@@H]3OC(c4ccc(C)cc4)O[C@H]([C@H](O)CO)[C@@H]3O2)cc1 (stereo partly specified)
active: [6] 142 µM
not listed: [10]
inactive: all other assays above

Cc1ccc(N/N=c2\c(=O)cc/c(=N/Nc3ccc(S(=O)(=O)O)cc3)c2=O)c(C)c1
active: [5] 9.18 µM
inactive: all other assays above

C=C(C)C(=O)OCCOc1ccccc1
inactive: all assays above

CCCCCCCCCCCSCC(=O)O
active: [4] 48.8 µM | [9] 2.13 µM
inactive: all other assays above

CCOC(=O)N1CCC(=C2c3ccc(Cl)cc3CCc3cccnc32)CC1
active: [3] 7.56 µM | [4] 9.1 µM
not listed: [10]
inactive: all other assays above

Cc1ccc2oc(=O)ccc2c1
not listed: [10]
inactive: all other assays above

O=CC1CC1
active: [5] 0.119 µM
not listed: [10]
inactive: all other assays above

Cc1ccc(N)c([N+](=O)[O-])c1
inactive: all assays above

C(=CC=Nc1ccccc1)C=CNc1ccccc1
active: [5] 10.1 µM | [6] 100 µM
not listed: [10]
inactive: all other assays above

Cn1c(=O)[nH]c2ncn(C)c2c1=O
inactive: all assays above

O=S(=O)(O)CC(O)CCl (stereo unspecified)
inactive: all assays above

O=c1cc(-c2ccccc2)oc2ccccc12
active: [3] 27.7 µM | [5] 7.62 µM | [7] 26.3 µM | [8] 133 µM
not listed: [10]
inactive: all other assays above

C=C[Si](OC(C)=O)(OC(C)=O)OC(C)=O
not listed: [10]
inactive: all other assays above

O=CN1CCCCC1
inactive: all assays above

O=C(/C=C/C=C/c1ccc2c(c1)OCO2)N1CCCCC1
active: [4] 72.6 µM | [8] 176 µM
not listed: [10]
inactive: all other assays above

CC(C)c1ccc(C#N)cc1
not listed: [10]
inactive: all other assays above

FC(F)(F)C(=NOCC1OCCO1)c1ccc(Cl)cc1
active: [4] 38.1 µM | [8] 150 µM
inactive: all other assays above

CCCCCC(C)O (stereo unspecified)
not listed: [10]
inactive: all other assays above

[Cl][Nd]([Cl])[Cl]
not listed: [10]
inactive: all other assays above

CC1(C)[C@H]2CC[C@]1(C)C(=O)C2
not listed: [10]
inactive: all other assays above

COc1ccc(NC(C)=O)cc1N
active: [5] 50.4 µM
not listed: [10]
inactive: all other assays above

CC1=NN(c2cc(S(=O)(=O)O)ccc2Cl)C(=O)C1N=Nc1ccccc1 (stereo unspecified)
active: [5] 0.541 µM
inactive: all other assays above

O=C(c1ccc(O)cc1)c1ccc(O)cc1O
active: [3] 68.7 µM | [8] 100 µM
not listed: [10]
inactive: all other assays above

C[Si](C)(C)O[Si](O)(O)O
inactive: all assays above

NC(=O)c1ccccc1O
not listed: [10]
inactive: all other assays above

COC(=O)C1=C(C)NC(C)=C(C(=O)OCC(C)C)C1c1ccccc1[N+](=O)[O-] (stereo unspecified)
inactive: all assays above

O=C1c2cccc(O)c2C(=O)c2c(O)cc(CO)cc21
active: [3] 11.3 µM | [6] 32.5 µM
inactive: all other assays above

Nc1ccc(Oc2ccc(N)c(N)c2)cc1
active: [3] 85.5 µM
not listed: [10]
inactive: all other assays above

CCOC(=O)c1ccc(N(C)C)cc1
active: [5] 44.4 µM
inactive: all other assays above

C=CC(=O)OCC(Br)CBr (stereo unspecified)
active: [2] 180 µM | [3] 100 µM | [4] 53.4 µM
inactive: all other assays above

CCCCC(CC)CCC(CC(C)C)OS(=O)(=O)O (stereo unspecified)
active: [1] 142 µM | [6] 139 µM
inactive: all other assays above

Nc1ccc(N)c(Cl)c1
active: [1] 49.6 µM | [3] 9.98 µM | [5] 1.99 µM | [6] 18.1 µM | [9] 33.4 µM
inactive: [2] | [4] | [7] | [8] | [10]

[Cl][Bi]([Cl])([c]1ccccc1)([c]1ccccc1)[c]1ccccc1
active: [1] 6.38 µM | [4] 3.07 µM | [6] 5.85 µM | [8] 6.21 µM
inactive: all other assays above

CC1(C)O[C@@H]2C[C@H]3[C@@H]4C[C@H](F)C5=CC(=O)CC[C@]5(C)[C@H]4[C@@H](O)C[C@]3(C)[C@]2(C(=O)CO)O1
inactive: all assays above

O=c1c2ccccc2nnn1CCl
inactive: all assays above

O=C(OCC1CCC2OC2C1)C1CCC2OC2C1 (stereo unspecified)
inactive: all assays above

C=C[C@](C)(O)CC[C@@H]1[C@@]2(C)CCCC(C)(C)[C@@H]2CC[C@@]1(C)O
inactive: all assays above

Cc1cc(=O)n(-c2ccccc2)n1C
inactive: all assays above
